Experimental data as given in PubChem BioAssay (NCATS).
Records with an inconclusive call do not appear. Calls of active or inactive are those of the source. Calls follow the shape of the dose curve; as a rule, active = well fitted inhibition curve with a large enough effect; inconclusive = small, poorly fitted or top-dose-only effect; inactive = flat fitted curve, though single readings scatter.

Experiments:
Experiment in all cases: qHTS profiling for inhibitors of Plasmodium falciparum proliferation (AID 504749); also: nearly all actives have a fitted effect of over 60% in size
Conditions in all cases: P. falciparum in erythrocytes, SYBR Green DNA, 72 h; series mostly up to 28.7 µM
3D7 = system: 3D7
How it was run: (§1)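 Three-day growth assay of blood-stage parasites in erythrocytes (0.3% parasitemia, 2.5% hematocrit) at 37 C, 5% CO2, quantified by SYBR Green DNA staining after overnight detergent lysis.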

7G8 = system: 7G8
How it was run: as §1

AA1029 = system: AA1029
How it was run: as §1

AS120 = system: AS120
How it was run: as §1

ATS189 = system: ATS189
How it was run: as §1

ATS95 = system: ATS95
How it was run: as §1

C2A = system: C2A
How it was run: as §1

CP185 = system: CP185
How it was run: as §1

CP191 = system: CP191
How it was run: as §1

CP192 = system: CP192
How it was run: as §1

CP194 = system: CP194
How it was run: as §1

CP201 = system: CP201
How it was run: as §1

CP211 = system: CP211
How it was run: as §1

CP215 = system: CP215
How it was run: as §1

CP217 = system: CP217
How it was run: as §1

CP237 = system: CP237
How it was run: as §1

CP238 = system: CP238
How it was run: as §1

CP247 = system: CP247
How it was run: as §1

CP250 = system: CP250
How it was run: as §1

CP203 = system: CP203
How it was run: as §1

Measured: Potency
Potency is read from the fitted curve at half-maximal effect.

CC(=O)Oc1c(C)cc(OCC(O)CNC(C)C)c(C)c1C (centres undefined)
inactive: 3D7 | 7G8 | AA1029 | AS120 | ATS189 | ATS95 | C2A | CP185 | CP191 | CP192 | CP194 | CP201 | CP211 | CP215 | CP217 | CP237 | CP238 | CP247 | CP250

Nc1c(Br)cc(Br)cc1CNC1CCC(O)CC1 (centres undefined)
inactive: 3D7 | 7G8 | AA1029 | AS120 | ATS189 | ATS95 | C2A | CP185 | CP191 | CP192 | CP194 | CP201 | CP211 | CP215 | CP217 | CP238 | CP247 | CP250

C#CCOc1ccc2c(C)cc(=O)oc2c1
inactive: 3D7 | 7G8 | AA1029 | AS120 | ATS189 | ATS95 | C2A | CP185 | CP191 | CP192 | CP194 | CP201 | CP211 | CP215 | CP217 | CP237 | CP238 | CP247 | CP250

CCN(CC)Cc1cc(Nc2ccnc3cc(Cl)ccc23)ccc1O
active: 3D7 0.0282 µM | 7G8 0.0355 µM | AA1029 0.0631 µM | AS120 0.0447 µM | ATS189 0.141 µM | ATS95 0.0631 µM | C2A 0.0562 µM | CP185 0.0631 µM | CP191 0.0398 µM | CP192 0.161 µM | CP194 0.128 µM | CP201 90.7 nM | CP211 0.0642 µM | CP215 0.128 µM | CP217 0.112 µM | CP237 0.0355 µM | CP238 0.0891 µM | CP247 0.1 µM | CP250 0.0178 µM

CCCCCC(CC)COC(=O)CC(C(=O)OCC(CC)CCCC)S(=O)(=O)O (centres undefined)
inactive: 3D7 | 7G8 | AA1029 | AS120 | ATS189 | ATS95 | C2A | CP185 | CP191 | CP217 | CP237 | CP238 | CP250
active: CP247 11.2 µM

CCCCCCC(O)C/C=C/CCCCCCCC(=O)O (centres undefined)
inactive: 3D7 | 7G8 | AA1029 | AS120 | ATS189 | ATS95 | C2A | CP185 | CP191 | CP192 | CP194 | CP201 | CP215 | CP217 | CP237 | CP238 | CP247 | CP250

CC(NNC(=O)c1ccccc1)c1ccccc1 (centres undefined)
inactive: 3D7 | 7G8 | AA1029 | AS120 | ATS189 | ATS95 | C2A | CP185 | CP191 | CP192 | CP194 | CP201 | CP211 | CP215 | CP217 | CP237 | CP238 | CP247 | CP250

IC(I)I
inactive: 3D7 | 7G8 | AA1029 | AS120 | ATS189 | ATS95 | C2A | CP185 | CP191 | CP194 | CP201 | CP203 | CP211 | CP217 | CP237 | CP238 | CP247 | CP250

Cc1ccccc1OCC(O)CNCCOc1ccc(C(N)=O)cc1 (centres undefined)
inactive: 3D7 | 7G8 | AA1029 | AS120 | ATS189 | ATS95 | C2A | CP185 | CP191 | CP192 | CP194 | CP201 | CP211 | CP215 | CP217 | CP237 | CP238 | CP247 | CP250

C=CCSSSCC=C
inactive: 3D7 | 7G8 | AA1029 | AS120 | ATS189 | ATS95 | C2A | CP185 | CP191 | CP192 | CP194 | CP201 | CP211 | CP215 | CP217 | CP237 | CP238 | CP247 | CP250

CCCCCCCC/C=C\CCCCCCCC(=O)O
inactive: 3D7 | 7G8 | AA1029 | AS120 | ATS189 | ATS95 | C2A | CP185 | CP191 | CP192 | CP194 | CP201 | CP211 | CP215 | CP217 | CP237 | CP238 | CP247 | CP250

CC[C@@]1(O)C(=O)OCc2c1cc1n(c2=O)Cc2cc3c([N+](=O)[O-])cccc3nc2-1
active: 3D7 5.01 µM | 7G8 5.01 µM | AA1029 7.08 µM | AS120 5.01 µM | ATS189 7.94 µM | ATS95 5.01 µM | C2A 7.94 µM | CP185 8.91 µM | CP191 11.2 µM | CP194 12 µM | CP215 13.5 µM | CP217 10 µM | CP237 3.98 µM | CP238 8.91 µM | CP247 11.2 µM | CP250 12.6 µM

COC(=O)C1=C(C#N)NC(C)=C(C(=O)OC(C)C)C1c1cccc([N+](=O)[O-])c1 (centres undefined)
active: 3D7 8.91 µM | 7G8 10 µM | AA1029 11.2 µM | AS120 8.91 µM | ATS189 11.2 µM | ATS95 11.2 µM | C2A 11.2 µM | CP185 7.94 µM | CP191 11.2 µM | CP194 12 µM | CP203 7.57 µM | CP211 9.53 µM | CP217 11.2 µM | CP238 10 µM | CP247 8.91 µM

C[C@]12CCC(=O)C=C1CC[C@@H]1[C@@H]2[C@@H](O)C[C@@]2(C)[C@H]1CC[C@]2(O)C(=O)COP(=O)(O)O
inactive: 3D7 | 7G8 | AA1029 | AS120 | ATS189 | ATS95 | C2A | CP185 | CP191 | CP192 | CP194 | CP201 | CP211 | CP215 | CP217 | CP237 | CP238 | CP250

C=C1C(=CC=C2CCC[C@@]3(C)[C@@H]2CC[C@H]3[C@H](C)CCCC(C)C)C[C@@H](O)C[C@@H]1O
inactive: AA1029 | CP192 | CP194 | CP201 | CP211 | CP215
active: 3D7 11.2 µM | 7G8 10 µM | C2A 10 µM | CP191 11.2 µM

O=C1CSC2(CCN(CCCN3c4ccccc4Sc4ccc(Cl)cc43)CC2)N1
active: 7G8 11.2 µM
inactive: C2A | CP185 | CP238 | CP250

CCOC(=O)C1=C(C)NC(C)=C(C(=O)OCC)C1c1ccccc1C=CC(=O)OC(C)(C)C
inactive: C2A
active: 3D7 11.2 µM | 7G8 7.94 µM | AA1029 8.91 µM | AS120 8.91 µM | ATS95 10 µM | CP185 11.2 µM | CP191 8.91 µM | CP192 12 µM | CP194 15.1 µM | CP211 15.1 µM | CP215 16.9 µM | CP217 10 µM | CP237 8.91 µM | CP238 10 µM

CCOc1ccc(N=Nc2ccc(N)cc2N)cc1
inactive: 3D7 | AA1029 | AS120 | ATS95 | C2A | CP185 | CP191 | CP192 | CP194 | CP201 | CP203 | CP211 | CP215 | CP217 | CP237 | CP238 | CP250

O=S(=O)(O)O
inactive: 7G8 | AA1029 | AS120 | ATS189 | ATS95 | C2A | CP185 | CP191 | CP192 | CP194 | CP201 | CP211 | CP217 | CP237 | CP238 | CP247 | CP250
